# According to PubChem BioAssay:
# Activity calls are given as the source filed them.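 The calls were made as follows: active = compound raises insulin release from rat beta cells at 5 mM glucose, no numeric limit stated; inactive = the rest.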
# Test: stimulators of nuclear beta-catenin in C2C12, primary screen, imaging, WNT3A-conditioned medium, mouse C2C12, NPC library (AID 1117326)
# Settings: stimulation, at 2 µM, stronger effect = higher value
# Also: reference of the scale not given here.
row,SMILES,nuclear beta-catenin stimulation [%]
1,Nc1[nH]c(=O)ncc1F,1.7
2,O=C1CCc2ccc(OCCCCN3CCN(c4cccc(Cl)c4Cl)CC3)cc2N1,0.4
3,COc1cc(C(=O)NC2CCCNC2)cc(OC)c1OC (configuration not stated),2.8
4,COc1ccc(C(=O)NCc2ccc(OCCN(C)C)cc2)cc1OC,1
5,COCc1c(C(C)C)nc(C(C)C)c(/C=C/[C@@H](O)C[C@@H](O)CC(=O)O)c1-c1ccc(F)cc1,44.8
6,CC(C)(C)C(O)/C=C/c1ccc2c(c1)OCO2 (configuration not stated),1.5
7,Cc1ccnc2c1NC(=O)c1cccnc1N2C1CC1,1.8
8,CCOc1cc(CC(=O)N[C@@H](CC(C)C)c2ccccc2N2CCCCC2)ccc1C(=O)O,0.2
9,Nc1c2c(nc3c1CCC3)CCCC2,0.3
10,CCOC(=O)OC(C)OC1=C(C(=O)Nc2ccccn2)N(C)S(=O)(=O)c2ccccc21 (configuration not stated),-0.8
11,CN1CCN(c2c(F)cc3c(=O)c(C(=O)O)cn4c3c2SCC4)CC1,-0.2
12,Cc1nc2n(c(=O)c1CCN1CCC(c3noc4cc(F)ccc34)CC1)CCCC2,4.4
13,O=C(O)/C=C/c1ccc(Cn2ccnc2)cc1,1.2
14,O=C(NCCO[N+](=O)[O-])c1cccnc1,-0.5
15,Cc1nc2ccc(CN(C)c3ccc(C(=O)N[C@@H](CCC(=O)O)C(=O)O)s3)cc2c(=O)[nH]1,62.4
16,CCCN1CCCC[C@H]1C(=O)Nc1c(C)cccc1C,-1.3
17,COc1cc2c(cc1OC)C(=O)C(CC1CCN(Cc3ccccc3)CC1)C2 (configuration not stated),-0.2
18,N#Cc1ccc(C(c2ccc(C#N)cc2)n2cncn2)cc1,0
19,Cc1[nH]cnc1CN1CCc2c(c3ccccc3n2C)C1=O,1.4

# Test: stimulators of insulin release from INS-1E, primary screen, cell-based, 5 mM glucose, NPC library (AID 1117329)
# Settings: rat INS-1E insulin secretion, at 10 µM, stronger effect = higher value
row,SMILES,insulin secretion stimulation
1,CNNCc1ccc(C(=O)NC(C)C)cc1,0.5% (inactive)
2,Nc1nc2c(ncn2CCC(CO)CO)c(=O)[nH]1,-2.4% (inactive)
3,O=C1CC2(CCCC2)CC(=O)N1CCNCC1COc2ccccc2O1 (configuration not stated),5% (inactive)
4,Cn1nnc2c(C(N)=O)ncn2c1=O,6.3% (inactive)
5,O=C1[C@H]2CCCC[C@H]2C(=O)N1CCCCN1CCN(c2nsc3ccccc23)CC1,5.5% (inactive)
6,O=C(O)CCNC(=O)c1ccc(N=Nc2ccc(O)c(C(=O)O)c2)cc1,5.4% (inactive)
7,CC(Oc1c(Cl)cccc1Cl)C1=NCCN1 (configuration not stated),2.3% (inactive)
8,CN1CCN(C2=Nc3cc(F)ccc3Cc3ccccc32)CC1,3.3% (inactive)
9,COC(=O)C1=C(C)NC(C)=C(C(=O)OC(C)C)C1c1cccc2nonc12 (configuration not stated),-0.7% (inactive)
10,CCOc1cc(N)c(Cl)cc1C(=O)NCC1CN(Cc2ccc(F)cc2)CCO1 (configuration not stated),-0.4% (inactive)
11,O=c1c(-c2ccccc2)c1-c1ccccc1,0.3% (inactive)
12,O=C1Nc2ccc(Cl)cc2[C@@](C#CC2CC2)(C(F)(F)F)O1,11.3% (inactive)
13,Nc1nc(N)nc(-c2cc(Cl)ccc2Cl)n1,2% (inactive)
14,OCCOCCN1CCN(C2=Nc3ccccc3Sc3ccccc32)CC1,2.8% (inactive)
15,CC(=O)Nc1ccc(CC(=O)O)cc1,-2.2% (inactive)
16,O=c1[nH]cnc2c1ncn2[C@H]1CC[C@@H](CO)O1,3.9% (inactive)
17,COC(=O)C1=C(C)NC(C)=C(C(=O)O[C@@H]2CCCN(Cc3ccccc3)C2)[C@@H]1c1cccc([N+](=O)[O-])c1,1.9% (inactive)
18,Cc1c(O)cccc1C(=O)N[C@@H](CSc1ccccc1)[C@H](O)CN1C[C@H]2CCCC[C@H]2C[C@H]1C(=O)NC(C)(C)C,2.3% (inactive)
19,CCc1nn(CCCN2CCN(c3cccc(Cl)c3)CC2)c(=O)n1CCOc1ccccc1,-1.1% (inactive)

row,SMILES,insulin secretion stimulation
1,Nc1[nH]c(=O)ncc1F,-1.8% (inactive)
2,O=C1CCc2ccc(OCCCCN3CCN(c4cccc(Cl)c4Cl)CC3)cc2N1,3.7% (inactive)
3,COc1cc(C(=O)NC2CCCNC2)cc(OC)c1OC (configuration not stated),1.6% (inactive)
4,COc1ccc(C(=O)NCc2ccc(OCCN(C)C)cc2)cc1OC,0.75% (inactive)
5,COCc1c(C(C)C)nc(C(C)C)c(/C=C/[C@@H](O)C[C@@H](O)CC(=O)O)c1-c1ccc(F)cc1,-0.8% (inactive)
6,CC(C)(C)C(O)/C=C/c1ccc2c(c1)OCO2 (configuration not stated),-1.1% (inactive)
7,Cc1ccnc2c1NC(=O)c1cccnc1N2C1CC1,-1.6% (inactive)
8,CCOc1cc(CC(=O)N[C@@H](CC(C)C)c2ccccc2N2CCCCC2)ccc1C(=O)O,43.9% (active)
9,Nc1c2c(nc3c1CCC3)CCCC2,21.2% (active)
10,CCOC(=O)OC(C)OC1=C(C(=O)Nc2ccccn2)N(C)S(=O)(=O)c2ccccc21 (configuration not stated),0.55% (inactive)
11,CN1CCN(c2c(F)cc3c(=O)c(C(=O)O)cn4c3c2SCC4)CC1,0.05% (inactive)
12,Cc1nc2n(c(=O)c1CCN1CCC(c3noc4cc(F)ccc34)CC1)CCCC2,2.5% (inactive)
13,O=C(O)/C=C/c1ccc(Cn2ccnc2)cc1,1.9% (inactive)
14,O=C(NCCO[N+](=O)[O-])c1cccnc1,1.2% (inactive)
15,Cc1nc2ccc(CN(C)c3ccc(C(=O)N[C@@H](CCC(=O)O)C(=O)O)s3)cc2c(=O)[nH]1,-5.7% (inactive)
16,CCCN1CCCC[C@H]1C(=O)Nc1c(C)cccc1C,31% (active)
17,COc1cc2c(cc1OC)C(=O)C(CC1CCN(Cc3ccccc3)CC1)C2 (configuration not stated),1.25% (inactive)
18,N#Cc1ccc(C(c2ccc(C#N)cc2)n2cncn2)cc1,0.6% (inactive)
19,Cc1[nH]cnc1CN1CCc2c(c3ccccc3n2C)C1=O,0.5% (inactive)
